Screens: PubChem, National Center for Advancing Translational Sciences (NCATS)
HttQ103 aggreg – reduces HttQ103-GFP aggregates in PC12 cells | actives 1.1% (n = 220,000) | PC12 HttQ103-GFP aggregates, Acumen cytometry, 40 h | Potency, µM (series often up to 46.1 µM), without a hit: top-dose activity change, negative = inhibition, actives largely listed as inhibitors; note: % is set by controls: 0 for no effect and ±100 for the full control effect; nearly all actives have a fitted effect of over 60% in size
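Huntingtin Q103 exon 1–GFP aggregates in induced PC12 cells (100 nM tebufenozide) were quantified by cytometry from lysates, with compounds dosed in titration.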
Tau ThT inhib – inhibitors of human tau fibril formation, thioflavin T binding; recombinant tau K18 P301L, heparin-induced fibrillization, ThT fluorescence; Potency, µM (titrated, usually from 57.4 µM), for the others: at the top dose activity, negative = inhibition, hits mostly inhibitors; actives 2.1% (n = 270,000); note: % is set by controls: 0 for no effect and ±100 for the full control effect; nearly all actives have a fitted effect of over 55% in size
Target sequence (P10636 561-689 P618L limits assumed): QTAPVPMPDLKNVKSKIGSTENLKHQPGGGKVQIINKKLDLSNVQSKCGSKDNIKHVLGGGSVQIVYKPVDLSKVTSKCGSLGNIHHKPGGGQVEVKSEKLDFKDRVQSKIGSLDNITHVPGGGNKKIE
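Fibril formation assay: tau K18 P301L at 15 uM with trace Alexa 594 label, heparin inducer 20 uM, pH 7 sodium acetate buffer, 37 C for 6 hr; endpoint ThT signal.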
HTT ATP protect – cytoprotection in Huntington HTT-Q103 PC12 cell model; AID 1471; PC12 HTT-Q103 induced, cytoprotection, ATP luminescence, 40 h; actives 0.14% (n = 230,000); Potency, µM (highest dose often 56.4 µM), inactives show cytoprotection (ATP increase), most hits filed as activators; note: % of control where 0% means no effect; nearly all actives have a fitted effect of over 45% in size
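Rat PC12, Q103 Htt exon1-GFP fusion, ecdysone promoter; tebufenozide inducer 100 nM final; compound titration; qHTS, 1500 cells/well; ATPlite luminescent read.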
Tau fibril FP – tau fibrillization inhibition (FP). P10636. K18 P301L tau heparin fibrillization, Alexa594 FP, 6 h. Potency, µM (doses to about 57.7 µM), for inactives: at the top dose activity, negative = inhibition, hits mostly inhibitors. actives 0.39% (n = 280,000); note: % is set by controls: 0 for no effect and ±100 for the full control effect; nearly all actives have a fitted effect of over 55% in size
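Steps: dispense K18 P301L tau (15 uM plus 0.24 uM Alexa 594 tracer, final) in pH 7 sodium acetate; add compound; add heparin (20 uM final); incubate 6 hr, 37 C; add ThT (30 uM final); after 1 hr ambient, read FP.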
Tau fluor counter – counter-screen for tau fibril formation inhibitors | tau K18 P301L (four-repeat tau fragment) Alexa594 fluorescence, heparin fibrillization | Potency, µM (titrated, usually from 57.7 µM), inactives show at the top dose activity change, negative = decrease | actives 0.93% (n = 280,000); note: % is set by controls: 0 for no effect and ±100 for the full control effect; nearly all actives have a fitted effect of over 55% in size
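Human K18 P301L tau (15 uM unlabeled plus 0.24 uM Alexa 594-labeled, final) in 100 mM sodium acetate pH 7 was mixed with compound and 20 uM heparin and incubated 6 hr at 37 C.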
Numbers without * were called inactive; ? = inconclusive; / = no result given; [ ] = remark or other dose. The list is not random: actives were taken first. Their share in the collection is about 3.7%. Calls come from the whole dose curve; as a rule, active = well fitted curve in the direction sought with a large enough effect; inconclusive = small, poorly fitted or top-dose-only effect, or another doubt; inactive = no such curve, though single readings can be large; an effect the other way counts as inactive or inconclusive. Potency is the fitted concentration of half-maximal effect.

SMILES	HttQ103 aggreg	Tau ThT inhib	HTT ATP protect	Tau fibril FP	Tau fluor counter
CCOC(=O)CSc1nc2sc3c(c2c(=O)n1Cc1ccccc1)CCC(C(C)(C)C)C3 (stereo unspecified)	/	1%	/	-3%	0%
COc1ccc(NC(=O)NC23CC4(C)CC(C)(CC(C)(C4)C2)C3)cc1OC	-16%	?	2%[10 µM]	4%	13µM*[quencher]
CCn1c(-c2ccc(N(C)C)cc2)nc2ccccc21	10µM*	?	-97%	10%	-15%
CO[Si](CCCNCCC[Si](OC)(OC)OC)(OC)OC	/	/	-4%	/	/
O=C(O)c1cc([N+](=O)[O-])ccc1NCCCc1ccccc1	/	3.5µM*	?	2%	-8%
CC(C)(C)N1C(=O)[C@@H]2[C@H]3C(=CC[C@H]2C1=O)C(=O)[C@H]1O[C@H]1[C@H]3O	/	?	5.6µM*	?	-12%[11.6 µM]
CC(C)(C)C(=O)NC(=S)NNC(=O)c1sc2ccccc2c1Cl	10µM*	?	-27%[10 µM]	?	-29%
Cc1cccc(C(=O)Nc2nnc(S(=O)(=O)N3CCOCC3)s2)c1	/	3.5µM*	/	5%	-26%
c1ccc2c(c1)[nH]c1c(N3CCC4(CC3)OCCO4)ncnc12	13µM*	-20%	-34%	5%	-14%
O=C(CN1C(=O)COc2ccc(S(=O)(=O)N3CCCCCC3)cc21)NCCc1ccccc1	/	-3%	/	6%	-15%
c1ccc(C2=Nn3c(nnc3-c3cccnc3)SC2)cc1	20%	1%	-25%[0.074 µM]	1%	1%
CCOc1ccc(CNCc2c(C(=O)O)c(C)n(Cc3ccc(C)cc3)c2C)cc1	/	-4%	/	6%	-3%
CC(C)COC(=O)c1cccc2c1-c1ccccc1/C2=N\O	-26%	-5%	-17%[10 µM]	28µM*	-29%
Oc1cc(Br)ccc1C=Nc1ccc(N2CCCCC2)cc1	-13%[9.22 µM]	14µM*	-10%[10 µM]	-8%	?
COc1cccc(-c2nc(SCC(=O)NCC3CCCO3)c(-c3ccc(C)cc3)[nH]2)c1 (stereo unspecified)	/	-9%	/	13%	?
O=C(C(Sc1ccccc1)c1ccccc1)N1CCN(c2ccccc2F)CC1 (stereo unspecified)	10µM*	-28%	-58%	-12%	-25%
O=C(Nc1ccc(N2CCN(C(=O)c3ccco3)CC2)c(Cl)c1)c1cccs1	?	?	4%[1.9 µM]	2%	?
CC(C)C(=O)NC(c1ccc([N+](=O)[O-])cc1)c1c(O)ccc2ccccc12 (stereo unspecified)	?	20µM*	-40%	?	?
Cc1cc(N/N=C/c2c(O)ccc3ccccc23)nc(-c2ccccc2O)n1	10µM*	9%	27%[10 µM]	-1%	10%
CC(C)Cn1c(N)c(C(=O)COC(=O)c2ccc(Cl)cc2)c(=O)n(C)c1=O	-20%	1%	-15%	-8%	-20%
COc1ccc2c(c1)[nH]c1c(N3CCSCC3)ncnc12	-17%[9.22 µM]	-23%	14%[10 µM]	21%	?
COc1ccc(Br)cc1C1NC(=O)c2c(sc3c2CCN(C)C3)N1 (stereo unspecified)	12%[9.22 µM]	-14%	1%	-4%	4%
BrC(Br)C(Br)Br	/	/	-12%	/	/
Cc1ccccc1OCC(=O)N(Cc1ccc(N(C)C)cc1)CC1CCCO1 (stereo unspecified)	/	-8%	/	3%	-2%
CC(/C=N/NC(=O)c1cccnc1)=C\c1ccccc1	10%	-7%	-108%	6%	-11%
SMILES	HttQ103 aggreg	Tau ThT inhib	HTT ATP protect	Tau fibril FP	Tau fluor counter
C[C@H](Br)C(=O)c1ccc2cc(Br)c3ccccc3c2c1	/	/	-7%[10 µM]	/	/
Cc1ccc(O)c(NC(=O)c2noc3c2CCCC3)c1	/	?	/	13%	?
COC(=O)[C@@H](NC(=O)N1CCc2nc(-c3ccc(OC)cc3C)c3c(c2C1)CO[C@@H](c1ccccc1)C3)C(C)C	/	-4%[11.5 µM]	19%[10 µM]	2%[11.6 µM]	-1%[11.6 µM]
CCN(CC)c1ccc(/C=N/NC(=O)Nc2ccccc2)cc1	-12%	14µM*	-36%	2%	14µM*[quencher]
CCCCN(CCCC)c1ncnc2nc[nH]c12	?	-2%	-33%	-9%	-14%
O=c1[nH]cnc2sc3c(c12)CCCC3	13µM*	6%	11%	-13%	-3%
CC(=O)Oc1c(S(=O)(=O)c2ccccc2)c(C)nn1C(C)(C)C	0%	1%	0%	1%	5%
CC1=C(SCCC#N)S/C(=C2\SC(C)=C(SCCC#N)S2)S1	-17%	7.9µM*	-12%	?	?
CCC(=O)Nc1ccc(SC#N)cc1C	19%	8.9µM*	?	?	-22%
CC(=O)Nc1ccc2c(c1)/C(=C/c1ccc([N+](C)(C)C)cc1)c1ccccc1-2	/	/	0%[10 µM]	/	/
COc1cc(/C=C/c2ccc3cccc(OC)c3n2)c(O)c([N+](=O)[O-])c1	13%	1µM*	/	-12%	?
O=C1NN(c2cccc(Br)c2)C(=O)/C1=C/c1ccc(-c2cc([N+](=O)[O-])ccc2O)o1	-23%[9.22 µM]	2.8µM*	30%[10 µM]	?	4.5µM*[quencher]
COc1ccc(C2=CSC3=NNC4(CCCCC4)NN23)cc1	?	22µM*	-66%	0%	-26%
COc1cc(NS(=O)(=O)c2ccc(Nc3nc(-c4ccccc4)cs3)cc2)nc(OC)n1	13%	?	22%[10 µM]	?	13µM*[quencher]
O=C(NNC(=O)c1ccc[nH]1)Nc1cc(Cl)cc(Cl)c1	10%[9.22 µM]	/	8%[10 µM]	-2%	-6%
Cc1ccc(N=Nc2c(C)[nH]n(C(N)=S)c2=O)cc1	11%	4%	/	1%	4%
Cc1ccc(N=Nc2c(N)[nH]n3c(=O)cc(C)nc23)cc1	-1%	4µM*	/	?	-20%
NC(C(=O)O)c1ccc(P(=O)(O)O)cc1 (stereo unspecified)	/	3%	5%	-3%	-1%
CNCC(=O)NC(CCCN=C(N)N)C(=O)NC(C(=O)NC(Cc1ccc(O)cc1)C(=O)NC(C(=O)NC(Cc1cnc[nH]1)C(=O)N1CCCC1C(=O)NC(C)C(=O)O)C(C)C)C(C)C (stereo unspecified)	15%	/	24%	/	/
O=C(Nc1ccc(N2CCOCC2)cc1)c1ccc2nc(-c3ccco3)c(-c3ccco3)nc2c1	-24%	2.5µM*	-8%[10 µM]	-6%	?
CS(=O)(=O)N(CC(=O)NCc1ccncc1)Cc1ccc(Cl)cc1	0.63µM*	3%	-21%	5%	1%
CCOC(=O)COc1cc(C)c(Cl)cc1C(=O)c1ccn2nc(-c3ccc(OC)cc3)cc2n1	/	1%	/	-18%	-3%
